26 compounds from PubChem BioAssay (EPA / NIEHS) can be followed below.

Some compounds were tested as several samples or in several runs, with calls that do not always agree. Calls of active or inactive are those of the source. How the source made its calls: active means hit-call score of the fitted dose curve at least 0.9, where 1 is the maximum; inactive means score below 0.9.

As usually defined, the AC50 is the concentration giving half of the maximal activity seen.

Read-out in the first assay: Vascular cell adhesion molecule 1 (VCAM1), VCAM1 (gene 7412)
Put plainly: BSK_4H_VCAM1: BioMAP Diversity Plus: 4H Assay for Vascular cell adhesion molecule 1 (VCAM1) Biomarker Activity (AID 2283033).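 On outcome: cell-surface VCAM-1 protein measured by ELISA.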 The settings on record: primary human endothelial cells (HUVEC); actives raise or lower the signal. In a few lines:
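In this human endothelial (HUVEC) system, biomarker ELISA was run 24 h after compound addition, and total protein in parallel wells was assessed by SRB at 560 nm; DMSO served as negative control.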
Turning to `CC(C)(C)C(O)C(Oc1ccc(Cl)cc1)n1cncn1` (stereo not given), the outcome was inactive.
With `CCOCN(C(=O)CCl)c1c(C)cccc1CC`, the AC50 is 19.2 µM (active).
Consider `[2H]C1([2H])[n+]2ccccc2-c2cccc[n+]2C1([2H])[2H]`, for which the outcome was inactive.
Still for that read-out and setting: the value for `CCOc1nc(NC)nc(NC(=O)NS(=O)(=O)c2ccccc2C(=O)OC)n1` was “inactive”; that for `Cc1cc(C)nc(NC(=O)NS(=O)(=O)c2ccccc2C(=O)OC2COC2)n1` was “inactive”.
Regarding `COc1nn(CSP(=S)(OC)OC)c(=O)s1`, the outcome was inactive.
Consider `Oc1ccc(Cl)cc1Cc1ccccc1`, for which the AC50 is 31 µM (active) [middle of 6 runs].
Consider `CCOC1Oc2ccc(OS(C)(=O)=O)cc2C1(C)C` (stereo not given), for which the outcome was inactive.
As to `ClC1C(Cl)C(Cl)C(Cl)C(Cl)C1Cl` (stereo not given), the outcome was inactive.
In the case of `N#CN`, the outcome was inactive.
Take `CC1(c2ccc(Oc3ccccc3)cc2)OC(=O)N(Nc2ccccc2)C1=O` (stereo not given): the AC50 is 15.3 µM (active).
`CCCN(CCC)c1c([N+](=O)[O-])cc(C(F)(F)F)cc1[N+](=O)[O-]`: the half-maximal activity concentration (AC50) is 28.2 µM (active).
As for `COc1cc(OC)nc(NC(=O)NS(=O)(=O)c2cc(NC=O)ccc2C(=O)N(C)C)n1`, the outcome was inactive.
The same measure, in the same setting: the entry for `O=S(=O)(O)C(F)(F)C(F)(F)C(F)(F)C(F)(F)C(F)(F)C(F)(F)C(F)(F)C(F)(F)F` is “inactive”.
For `N#Cc1c(Cl)c(Cl)c(Cl)c(C#N)c1Cl`, the half-maximal activity concentration (AC50) was 1.16 µM (active).
Take `O=[N+]([O-])c1c(Cl)c(Cl)c(Cl)c(Cl)c1Cl`: the AC50 is 19.3 µM (active).

Read-out in a further assay: Interferon-gamma inducible Protein 10 (IP10), CXCL10 (gene 3627)
Put plainly: BSK_BE3C_IP10: BioMAP Diversity Plus: BE3C Assay for Interferon-gamma inducible Protein 10 (IP10) Biomarker Activity (AID 2283034). The settings on record: primary human bronchial epithelial cells; actives raise or lower the signal. The method, boiled down:
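BE3C cells (human bronchial epithelial, primary); 24 h exposure; ELISA for IP-10; DMSO-referenced bidirectional fit.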
Consider `O=C(O)C(F)(F)C(F)(F)C(F)(F)C(F)(F)C(F)(F)C(F)(F)C(F)(F)F`, for which the half-maximal activity concentration (AC50) was 43.9 µM (active) [middle of 4 runs] and the outcome was inactive.
`COP(=O)(OC)OC=C(Cl)Cl`: the result was inactive.
Still for that read-out and setting: the entry for `COP(=S)(OC)Oc1ccc([N+](=O)[O-])cc1` is “inactive”; for `O=C(NC(=O)c1c(F)cccc1F)Nc1ccc(OC(F)(F)C(F)OC(F)(F)F)c(Cl)c1` (stereo not given) it is “inactive”; for `CCc1ccc(C(=O)NN(C(=O)c2cc(C)cc(C)c2)C(C)(C)C)cc1` it is “inactive”.
On the same count and under the same terms, the value for `COC(=O)c1ccccc1S(=O)(=O)NC(=O)N(C)c1nc(C)nc(OC)n1` was “inactive”.
Still for that read-out and setting: the entry for `COC(=O)c1ccccc1CS(=O)(=O)NC(=O)Nc1nc(OC)cc(OC)n1` is “inactive”; for `O=C(O)CCCOc1ccc(Cl)cc1Cl` it is “inactive”; for `O=[N+]([O-])/N=C1\NCCN1Cc1ccc(Cl)nc1` it is “inactive”.
As to `Cc1[nH]c(=O)n(C(C)(C)C)c(=O)c1Cl`, the outcome was inactive.
On the same count and under the same terms, the value for `CC(C)(C)C(O)C(Oc1ccc(Cl)cc1)n1cncn1` (stereo not given) was “inactive”.
`CCOCN(C(=O)CCl)c1c(C)cccc1CC`: the AC50 was 16.5 µM (active).
`[2H]C1([2H])[n+]2ccccc2-c2cccc[n+]2C1([2H])[2H]`: the outcome was inactive.
For the compound `CCOc1nc(NC)nc(NC(=O)NS(=O)(=O)c2ccccc2C(=O)OC)n1`, the outcome was inactive.
With `Cc1cc(C)nc(NC(=O)NS(=O)(=O)c2ccccc2C(=O)OC2COC2)n1`, the result was inactive.
The same measure, in the same setting: the value for `COc1nn(CSP(=S)(OC)OC)c(=O)s1` was “inactive”.
Turning to `Oc1ccc(Cl)cc1Cc1ccccc1`, the concentration at half-maximal activity (AC50) was 35.3 µM (active) [middle of 7 runs].
`CCOC1Oc2ccc(OS(C)(=O)=O)cc2C1(C)C` (stereo not given): the result was inactive.
On the same count and under the same terms, the value for `ClC1C(Cl)C(Cl)C(Cl)C(Cl)C1Cl` (stereo not given) was “inactive”.
Take `N#CN`: the result was inactive.
Regarding `CC1(c2ccc(Oc3ccccc3)cc2)OC(=O)N(Nc2ccccc2)C1=O` (stereo not given), the half-maximal activity concentration (AC50) is 15 µM (active).
Still for that read-out and setting: the figure for `CCCN(CCC)c1c([N+](=O)[O-])cc(C(F)(F)F)cc1[N+](=O)[O-]` is 25.1 µM (active).
On to `COc1cc(OC)nc(NC(=O)NS(=O)(=O)c2cc(NC=O)ccc2C(=O)N(C)C)n1`, for which the result was inactive.
As to `O=S(=O)(O)C(F)(F)C(F)(F)C(F)(F)C(F)(F)C(F)(F)C(F)(F)C(F)(F)C(F)(F)F`, the AC50 is 17.3 µM (active) [middle of 7 runs].
On the same count and under the same terms, the figure for `N#Cc1c(Cl)c(Cl)c(Cl)c(C#N)c1Cl` is 2.35 µM (active).
Regarding `O=[N+]([O-])c1c(Cl)c(Cl)c(Cl)c(Cl)c1Cl`, the outcome was inactive.

Read-out in a further assay: Monokine induced gamma interferon (MIG), CXCL9 (gene 4283)
Put plainly: BSK_BE3C_MIG: BioMAP Diversity Plus: BE3C Assay for Monokine induced gamma interferon (MIG) Biomarker Activity (AID 2283035).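 On outcome: MIG protein measured by ELISA in BE3C cultures after 24 h of dosing.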 Conditions: primary human bronchial epithelial cells; actives raise or lower the signal. The method, boiled down:
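hu bronchial epithelial 1° cells, 24 h cpd; MIG by ELISA; bidirectional fit, DMSO = baseline.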
For `O=C(O)C(F)(F)C(F)(F)C(F)(F)C(F)(F)C(F)(F)C(F)(F)C(F)(F)F`, the outcome was inactive.
Still for that read-out and setting: the value for `COP(=O)(OC)OC=C(Cl)Cl` was “inactive”.
The same measure, in the same setting: the value for `COP(=S)(OC)Oc1ccc([N+](=O)[O-])cc1` was “inactive”; that for `O=C(NC(=O)c1c(F)cccc1F)Nc1ccc(OC(F)(F)C(F)OC(F)(F)F)c(Cl)c1` (stereo not given) was “inactive”.
Same read-out and setting: the entry for `CCc1ccc(C(=O)NN(C(=O)c2cc(C)cc(C)c2)C(C)(C)C)cc1` is “inactive”; for `COC(=O)c1ccccc1S(=O)(=O)NC(=O)N(C)c1nc(C)nc(OC)n1` it is “inactive”.
Regarding `COC(=O)c1ccccc1CS(=O)(=O)NC(=O)Nc1nc(OC)cc(OC)n1`, the result was inactive.
In the case of `O=C(O)CCCOc1ccc(Cl)cc1Cl`, the outcome was inactive.
On the same count and under the same terms, the value for `O=[N+]([O-])/N=C1\NCCN1Cc1ccc(Cl)nc1` was “inactive”; that for `Cc1[nH]c(=O)n(C(C)(C)C)c(=O)c1Cl` was “inactive”.
On the same count and under the same terms, the entry for `CC(C)(C)C(O)C(Oc1ccc(Cl)cc1)n1cncn1` (stereo not given) is “inactive”.
Consider `CCOCN(C(=O)CCl)c1c(C)cccc1CC`, for which the outcome was inactive.
Still for that read-out and setting: the entry for `[2H]C1([2H])[n+]2ccccc2-c2cccc[n+]2C1([2H])[2H]` is “inactive”.
Still for that read-out and setting: the entry for `CCOc1nc(NC)nc(NC(=O)NS(=O)(=O)c2ccccc2C(=O)OC)n1` is “inactive”; for `Cc1cc(C)nc(NC(=O)NS(=O)(=O)c2ccccc2C(=O)OC2COC2)n1` it is “inactive”; for `COc1nn(CSP(=S)(OC)OC)c(=O)s1` it is “inactive”.
Take `Oc1ccc(Cl)cc1Cc1ccccc1`: the concentration at half-maximal activity (AC50) is 37.3 µM (active) [middle of 7 runs].
On to `CCOC1Oc2ccc(OS(C)(=O)=O)cc2C1(C)C` (stereo not given), for which the outcome was inactive.
Still for that read-out and setting: the value for `ClC1C(Cl)C(Cl)C(Cl)C(Cl)C1Cl` (stereo not given) was “inactive”; that for `N#CN` was “inactive”; that for `CC1(c2ccc(Oc3ccccc3)cc2)OC(=O)N(Nc2ccccc2)C1=O` (stereo not given) was “inactive”.
The same measure, in the same setting: the value for `CCCN(CCC)c1c([N+](=O)[O-])cc(C(F)(F)F)cc1[N+](=O)[O-]` was “inactive”; that for `COc1cc(OC)nc(NC(=O)NS(=O)(=O)c2cc(NC=O)ccc2C(=O)N(C)C)n1` was “inactive”.
For the compound `O=S(=O)(O)C(F)(F)C(F)(F)C(F)(F)C(F)(F)C(F)(F)C(F)(F)C(F)(F)C(F)(F)F`, the half-maximal activity concentration (AC50) was 43.3 µM (active) [middle of 4 runs] and the result was inactive.
Turning to `N#Cc1c(Cl)c(Cl)c(Cl)c(C#N)c1Cl`, the AC50 was 3.01 µM (active).
Take `O=[N+]([O-])c1c(Cl)c(Cl)c(Cl)c(Cl)c1Cl`: the result was inactive.
